# According to ChEMBL document CHEMBL3988442, “University of Dundee, Small-Polar-MMV Screening Library” (2021):
# For some assays here: Results with a measured potency or affinity are listed apart.
# Key:
# Set-up in all cases: scale not given: direction of the effect not stated beside the values
# [1] = molecular target: Protein translocase subunit SecA (Escherichia coli (strain K12)) (UniProt P10408); assay: Assay to Identify E. coli SecA ATPase Inhibitors; assay type: functional; details: 30 µM
# Chain of Protein translocase subunit SecA (Escherichia coli (strain K12)) (P10408 whole entry): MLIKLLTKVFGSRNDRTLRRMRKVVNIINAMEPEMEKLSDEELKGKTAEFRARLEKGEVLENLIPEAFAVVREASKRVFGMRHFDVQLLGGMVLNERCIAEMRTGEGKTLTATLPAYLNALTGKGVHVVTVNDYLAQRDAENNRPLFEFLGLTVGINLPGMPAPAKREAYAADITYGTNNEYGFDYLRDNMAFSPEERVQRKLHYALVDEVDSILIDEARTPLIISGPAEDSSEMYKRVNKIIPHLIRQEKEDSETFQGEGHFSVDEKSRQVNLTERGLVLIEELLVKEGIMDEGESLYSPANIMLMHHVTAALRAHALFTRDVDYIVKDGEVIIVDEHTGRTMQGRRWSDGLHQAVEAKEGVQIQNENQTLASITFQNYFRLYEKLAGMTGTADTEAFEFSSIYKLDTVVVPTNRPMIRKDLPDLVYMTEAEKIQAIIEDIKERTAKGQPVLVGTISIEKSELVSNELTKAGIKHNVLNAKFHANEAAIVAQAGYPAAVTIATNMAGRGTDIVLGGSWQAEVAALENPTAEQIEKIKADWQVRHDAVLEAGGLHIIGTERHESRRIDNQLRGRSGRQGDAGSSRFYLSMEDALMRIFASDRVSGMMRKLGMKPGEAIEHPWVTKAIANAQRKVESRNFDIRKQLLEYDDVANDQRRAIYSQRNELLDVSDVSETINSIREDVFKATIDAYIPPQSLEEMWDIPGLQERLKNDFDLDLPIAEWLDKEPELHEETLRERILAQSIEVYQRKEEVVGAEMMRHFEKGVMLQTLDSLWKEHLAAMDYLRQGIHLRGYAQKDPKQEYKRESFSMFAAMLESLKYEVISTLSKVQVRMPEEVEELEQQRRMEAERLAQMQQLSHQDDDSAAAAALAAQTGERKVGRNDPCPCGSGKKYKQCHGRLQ
# [2] = molecular target: T1, Ubiquitin-activating enzyme e1, putative (Leishmania donovani (strain BPK282A1)) (UniProt E9BSI1); assay: Leishmania donovani Ubiquitin Activating Enzyme (LdE1); assay type: functional; details: 30 µM
# T1 sequence (whole entry): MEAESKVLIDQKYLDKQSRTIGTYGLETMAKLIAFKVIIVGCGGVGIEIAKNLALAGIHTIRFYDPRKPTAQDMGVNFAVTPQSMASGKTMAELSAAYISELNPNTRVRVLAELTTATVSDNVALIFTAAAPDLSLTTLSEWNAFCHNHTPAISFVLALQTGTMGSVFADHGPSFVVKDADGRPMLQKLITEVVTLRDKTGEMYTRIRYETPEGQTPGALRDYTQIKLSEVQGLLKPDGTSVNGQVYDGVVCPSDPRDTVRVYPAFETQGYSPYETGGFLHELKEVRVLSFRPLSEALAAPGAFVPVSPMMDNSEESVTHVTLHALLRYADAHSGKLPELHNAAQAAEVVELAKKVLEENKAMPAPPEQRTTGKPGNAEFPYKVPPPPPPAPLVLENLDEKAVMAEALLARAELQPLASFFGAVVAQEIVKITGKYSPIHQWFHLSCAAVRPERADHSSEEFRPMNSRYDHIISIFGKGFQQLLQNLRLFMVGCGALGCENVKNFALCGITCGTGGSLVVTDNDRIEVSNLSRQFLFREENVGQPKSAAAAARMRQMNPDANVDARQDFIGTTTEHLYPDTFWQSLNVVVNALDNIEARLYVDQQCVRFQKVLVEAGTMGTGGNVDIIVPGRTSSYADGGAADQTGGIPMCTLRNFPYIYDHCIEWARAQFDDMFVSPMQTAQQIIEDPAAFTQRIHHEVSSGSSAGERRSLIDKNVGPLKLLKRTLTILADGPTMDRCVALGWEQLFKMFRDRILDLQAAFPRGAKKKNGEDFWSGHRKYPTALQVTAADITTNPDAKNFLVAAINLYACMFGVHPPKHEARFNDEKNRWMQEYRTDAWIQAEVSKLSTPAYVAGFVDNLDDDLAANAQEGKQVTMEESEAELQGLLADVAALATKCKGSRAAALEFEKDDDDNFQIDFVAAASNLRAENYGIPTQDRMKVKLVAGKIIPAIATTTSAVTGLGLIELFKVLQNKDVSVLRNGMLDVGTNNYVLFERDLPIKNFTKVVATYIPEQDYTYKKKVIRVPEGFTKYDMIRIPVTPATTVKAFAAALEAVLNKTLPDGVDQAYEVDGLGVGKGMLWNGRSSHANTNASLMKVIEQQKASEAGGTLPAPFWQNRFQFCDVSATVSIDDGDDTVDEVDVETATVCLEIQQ
# [3] = molecular target: T2, Aspartate--tRNA(Asp/Asn) ligase (Mycobacterium tuberculosis (strain ATCC 25618 / H37Rv)) (UniProt P9WFW3); assay: Assay for Asp RNA synthetase-1 from Mycobacterium tuberculosis; assay type: functional; details: 30 µM; also: in the data most compounds retested in dose-response had high values
# T2 sequence (whole entry): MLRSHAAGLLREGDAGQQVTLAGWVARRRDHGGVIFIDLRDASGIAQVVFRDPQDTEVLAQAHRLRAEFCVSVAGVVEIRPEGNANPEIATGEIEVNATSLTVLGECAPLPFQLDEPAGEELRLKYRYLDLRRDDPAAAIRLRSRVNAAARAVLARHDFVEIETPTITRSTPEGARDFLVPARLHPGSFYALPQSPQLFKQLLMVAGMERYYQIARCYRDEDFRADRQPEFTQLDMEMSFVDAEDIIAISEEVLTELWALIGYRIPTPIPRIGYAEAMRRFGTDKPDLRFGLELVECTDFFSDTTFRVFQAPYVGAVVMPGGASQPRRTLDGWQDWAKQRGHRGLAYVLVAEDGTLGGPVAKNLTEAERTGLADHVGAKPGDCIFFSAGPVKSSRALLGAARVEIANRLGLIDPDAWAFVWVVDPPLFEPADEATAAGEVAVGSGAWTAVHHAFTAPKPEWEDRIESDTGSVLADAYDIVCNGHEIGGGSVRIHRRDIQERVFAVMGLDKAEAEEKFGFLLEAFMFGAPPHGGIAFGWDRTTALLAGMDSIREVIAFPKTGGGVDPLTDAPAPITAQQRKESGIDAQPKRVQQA
# [4] = molecular target: AMP-activated protein kinase, AMPK (Homo sapiens) (UniProt P54646+O43741+P54619+Q9UGJ0+Q9Y478+Q13131+Q9UGI9); assay: AMP-dependent Kinase enzyme assay. An in vitro enzyme assay that detects ADP turnover that is directly proportional to AMPK activity. This uses naive AMPK that is activated during the assay with MK-8722; assay type: functional; details: 30 µM
# [5] = molecular target: Sialic acid-binding Ig-like lectin 9 (Homo sapiens) (UniProt Q9Y336); assay: Hs-Siglec9 ALPHAscreen SOP 20170721; details: 10 µM
# Chain of Sialic acid-binding Ig-like lectin 9 (Homo sapiens) (Q9Y336 whole entry): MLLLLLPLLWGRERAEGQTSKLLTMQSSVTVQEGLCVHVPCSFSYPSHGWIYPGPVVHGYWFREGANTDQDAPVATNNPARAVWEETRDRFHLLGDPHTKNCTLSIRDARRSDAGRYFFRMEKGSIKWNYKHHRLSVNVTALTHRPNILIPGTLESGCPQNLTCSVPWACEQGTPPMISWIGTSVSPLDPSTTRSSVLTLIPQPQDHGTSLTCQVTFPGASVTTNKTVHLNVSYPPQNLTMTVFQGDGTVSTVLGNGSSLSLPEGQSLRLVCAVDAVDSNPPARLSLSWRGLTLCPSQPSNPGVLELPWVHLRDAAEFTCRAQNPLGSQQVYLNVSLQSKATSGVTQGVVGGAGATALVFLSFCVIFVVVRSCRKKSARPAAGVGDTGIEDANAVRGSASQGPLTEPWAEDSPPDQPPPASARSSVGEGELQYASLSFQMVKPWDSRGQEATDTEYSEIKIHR
# Trypanosoma cruzi = assay: Trypanosoma cruzi phosphomannomutase and mannose-1-phosphate guanylyltransferase assay; assay type: functional; details: 10 µM
# [6] = molecular target: T3, Arginase-2, mitochondrial (Homo sapiens) (UniProt P78540); assay: in vitro enzyme assay to detect the production of urea directly proportional to the activity of Arginase II; assay type: functional; details: 33.3 µM; also: in the data most compounds retested in dose-response had high values
# T3 sequence (whole entry): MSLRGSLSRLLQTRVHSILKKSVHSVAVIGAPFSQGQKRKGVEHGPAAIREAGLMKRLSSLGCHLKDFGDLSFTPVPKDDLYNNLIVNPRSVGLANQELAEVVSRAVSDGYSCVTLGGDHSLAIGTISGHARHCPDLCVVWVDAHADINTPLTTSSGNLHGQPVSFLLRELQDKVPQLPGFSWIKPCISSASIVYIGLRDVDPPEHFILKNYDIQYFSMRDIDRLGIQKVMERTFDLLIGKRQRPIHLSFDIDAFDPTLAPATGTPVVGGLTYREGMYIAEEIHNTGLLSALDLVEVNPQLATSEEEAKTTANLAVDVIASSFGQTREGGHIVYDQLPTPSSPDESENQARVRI
# [7] = molecular target: T4, Proteasome subunit beta (Trypanosoma cruzi) (UniProt O96673); assay: Trypanosoma cruzi proteasome chymotrypsin-like activity (TcProtChymo) assay.; also: in the data most compounds retested in dose-response had high values; assay type: functional; details: 9.37 µM
# T4 sequence (whole entry): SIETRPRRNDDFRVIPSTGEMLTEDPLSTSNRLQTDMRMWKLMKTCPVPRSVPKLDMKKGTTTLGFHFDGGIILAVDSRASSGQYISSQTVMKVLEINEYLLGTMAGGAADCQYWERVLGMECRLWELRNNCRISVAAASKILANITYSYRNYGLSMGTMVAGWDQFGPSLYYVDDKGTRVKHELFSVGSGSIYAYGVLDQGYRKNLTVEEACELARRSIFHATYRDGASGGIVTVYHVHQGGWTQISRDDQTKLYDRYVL
# Homo sapiens = species: Homo sapiens; assay: To identify inhibition of the IFN signalling (Jak-Stat) pathway via expression of an eGFP reporter gene under the control of an IFN-stimulated response element (ISRE) containing MxA promoter.; assay type: functional; details: 30 µM
# [8] = molecular target: Shiga toxin 2 (Escherichia coli O157:H7) (UniProt P09385+P09386); assay: E. coli 0.157:H7 Shiga Toxin SOP - stx2 screening assay; assay type: functional; details: 30 µM
# [9] = molecular target: T5, Tyrosyl-tRNA synthetase, putative (Trypanosoma cruzi (strain CL Brener)) (UniProt Q4DSP6); assay: Trypanosoma cruzi tyrosyl tRNA synthetase (TcYRS) _High Tyrosine SOP; assay type: functional; details: 30 µM; also: in the data most compounds retested in dose-response had high values
# T5 sequence (whole entry): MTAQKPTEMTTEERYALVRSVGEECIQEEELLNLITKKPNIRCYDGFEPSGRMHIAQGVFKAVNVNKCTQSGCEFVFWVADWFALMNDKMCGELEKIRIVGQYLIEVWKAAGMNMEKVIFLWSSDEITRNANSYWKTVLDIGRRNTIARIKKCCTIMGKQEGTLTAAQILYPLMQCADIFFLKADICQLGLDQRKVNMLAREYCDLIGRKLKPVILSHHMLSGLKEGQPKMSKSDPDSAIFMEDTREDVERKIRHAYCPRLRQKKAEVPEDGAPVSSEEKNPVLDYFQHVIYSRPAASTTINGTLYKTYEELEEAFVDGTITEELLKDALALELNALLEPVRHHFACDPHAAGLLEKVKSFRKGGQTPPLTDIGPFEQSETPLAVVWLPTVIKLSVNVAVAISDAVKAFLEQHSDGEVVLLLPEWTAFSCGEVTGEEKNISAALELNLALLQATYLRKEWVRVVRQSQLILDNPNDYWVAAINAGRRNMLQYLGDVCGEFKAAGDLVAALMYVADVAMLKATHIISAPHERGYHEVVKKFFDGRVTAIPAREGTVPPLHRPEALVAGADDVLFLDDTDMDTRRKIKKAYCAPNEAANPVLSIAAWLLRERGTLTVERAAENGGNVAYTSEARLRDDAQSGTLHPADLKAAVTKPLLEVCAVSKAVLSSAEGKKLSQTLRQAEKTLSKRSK
# [10] = molecular target: T5, Tyrosyl-tRNA synthetase, putative (Trypanosoma cruzi (strain CL Brener)); assay: Trypanosoma cruzi tyrosyl tRNA synthetase (TcYRS) SOP; assay type: functional; details: 30 µM
# [11] = molecular target: Chromo domain-containing protein 1 (Saccharomyces cerevisiae (strain ATCC 204508 / S288c) (Baker's yeast)) (UniProt P32657); assay: ScCHD-1 Enzyme Inhibition Assay; assay type: functional; details: 30 µM; also: in the data most compounds retested in dose-response had high values
# Chain of Chromo domain-containing protein 1 (Saccharomyces cerevisiae (strain ATCC 204508 / S288c) (Baker's yeast)) (P32657 whole entry, the tested form may be a part): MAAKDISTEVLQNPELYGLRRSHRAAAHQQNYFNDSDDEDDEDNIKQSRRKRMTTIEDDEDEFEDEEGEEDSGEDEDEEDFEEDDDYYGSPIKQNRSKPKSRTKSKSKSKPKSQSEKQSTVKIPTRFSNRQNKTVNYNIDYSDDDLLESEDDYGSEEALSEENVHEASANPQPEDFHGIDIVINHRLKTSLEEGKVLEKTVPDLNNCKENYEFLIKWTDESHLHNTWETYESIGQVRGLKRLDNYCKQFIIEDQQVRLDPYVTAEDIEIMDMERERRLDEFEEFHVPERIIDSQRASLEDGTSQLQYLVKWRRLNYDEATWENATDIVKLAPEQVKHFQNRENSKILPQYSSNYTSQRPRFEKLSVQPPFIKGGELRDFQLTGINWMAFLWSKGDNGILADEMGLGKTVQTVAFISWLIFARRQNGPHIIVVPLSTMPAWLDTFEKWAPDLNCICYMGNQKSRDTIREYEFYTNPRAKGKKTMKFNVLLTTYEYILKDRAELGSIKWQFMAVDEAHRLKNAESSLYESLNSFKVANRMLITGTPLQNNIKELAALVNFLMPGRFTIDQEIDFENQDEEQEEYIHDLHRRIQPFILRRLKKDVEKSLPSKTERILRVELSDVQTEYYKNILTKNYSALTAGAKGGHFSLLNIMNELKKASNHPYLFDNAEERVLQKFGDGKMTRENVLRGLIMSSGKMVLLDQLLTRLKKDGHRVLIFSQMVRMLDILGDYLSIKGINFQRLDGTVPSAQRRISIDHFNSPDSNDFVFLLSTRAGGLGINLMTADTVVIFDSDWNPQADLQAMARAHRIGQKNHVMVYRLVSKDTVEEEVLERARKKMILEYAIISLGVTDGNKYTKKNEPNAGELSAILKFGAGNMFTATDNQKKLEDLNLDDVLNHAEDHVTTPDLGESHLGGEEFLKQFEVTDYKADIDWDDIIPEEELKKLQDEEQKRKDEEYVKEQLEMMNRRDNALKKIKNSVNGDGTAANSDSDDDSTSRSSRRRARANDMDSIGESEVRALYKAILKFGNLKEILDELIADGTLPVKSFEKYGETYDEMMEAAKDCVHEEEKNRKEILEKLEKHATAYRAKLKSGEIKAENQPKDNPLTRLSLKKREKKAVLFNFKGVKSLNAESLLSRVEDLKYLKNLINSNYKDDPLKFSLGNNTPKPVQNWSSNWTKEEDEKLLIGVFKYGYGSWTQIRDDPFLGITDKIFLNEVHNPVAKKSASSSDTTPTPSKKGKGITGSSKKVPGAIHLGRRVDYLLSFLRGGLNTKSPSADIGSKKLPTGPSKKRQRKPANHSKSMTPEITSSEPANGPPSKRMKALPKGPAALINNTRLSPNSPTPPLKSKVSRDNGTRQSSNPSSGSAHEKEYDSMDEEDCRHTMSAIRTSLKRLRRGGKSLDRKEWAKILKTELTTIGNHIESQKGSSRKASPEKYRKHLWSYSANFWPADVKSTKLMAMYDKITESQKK
SMILES,Percent Effect [1] [%],Percent Effect [2] [%],Percent Effect [3] [%],Percent Effect [4] [%],Percent Effect [5] [%],Percent Effect (Trypanosoma cruzi) [%],Percent Effect [6] [%],Percent Effect [7] [%],Percent Effect (Homo sapiens) [%],Percent Effect [8] [%],Percent Effect [9] [%],Percent Effect [10] [%],Percent Effect [11] [%]
CN1C(=O)C2(CCN(CCO)C2)c2ccccc21 (stereo not given),-3.9,10.8,-3.9,5.24,-5.82,-4.01,0.319,24.9,-2.44,-6.34,1.08,12.8,-1.83
O=C(c1ccc2c(c1)COC2)N1CCC(Nc2ccccc2)CC1,-4.95,7.79,-0.152,5.07,13.2,5.06,1.78,-4.05,25,1.98,6.8,24.4,-6.83
NCC1(c2cccc(C(F)(F)F)c2)CCOCC1,-1.6,5.41,0.69,-16.1,-3.19,-0.781,25,15.6,7.66,-1.62,7.92,18.3,107
O=C(Cc1ccccc1)N1CCN(Cc2noc(C3CC3)n2)CC1,-1.81,11.4,-2.26,0.817,1.57,-4.62,-3.23,12.9,-5.12,0.476,7.29,15.2,-22.4
O=C(N[C@H]1CN[C@H]2CCCO[C@H]21)c1cscn1,1.11,21.9,4.92,-4.2,5.27,0,-1.6,18.6,4.9,-0.964,7.29,13.6,-4.35
CCOCC(O)CN1CCN(C(=O)Cc2ccc3c(c2)CCO3)CC1 (stereo not given),1.74,10.5,0.3,2.16,5,-3.76,6.51,21.4,19.4,30.7,3.43,12.2,-2.97
c1cncc(CN2CC[C@H]3O[C@@H](COCC4CC4)CC[C@H]32)c1,-2.96,-2.67,-5.28,10.2,2.62,-0.591,7.23,-2.38,8.64,-10.9,4.25,6.41,3.34
Cn1cc(CN2CC[C@H]3CO[C@H](CNc4ncccn4)[C@H]3C2)cn1,-1.24,13.3,-0.0582,1.6,-7.11,5.02,-57.2,9.4,3.12,-32.2,7.29,22.5,-6.99
Cc1ncsc1CN1CC[C@H]2C[C@H](c3ccncn3)O[C@@H]2C1,1.18,10.4,1.35,2.98,-6.01,-9.57,0.645,9.4,24.2,0.203,1.06,6.41,-5.8
CCN(CCc1ccccc1)Cn1nc(C)c2c(C)onc2c1=O,-5.66,-8.11,5.17,-13.6,25.2,3.68,-3.21,7.75,5.78,16,9.36,23.5,-14.1
O=C(C1CC1)N1CCC2(CC1)OCCO2,-2.52,7.89,0.21,-0.0617,-9.69,-4.38,2.37,14.1,14.1,-6.13,0,10.4,-6.58
Cc1n[nH]c2c1C(c1ccc(O)c(Cl)c1)SCC(=O)N2 (stereo not given),-3.6,4,-0.755,21.6,4.97,-3.73,-6.16,5.18,10.7,-29.6,9.52,15.4,-4.99
c1ccc(CN2C[C@@H]3OCCN(CC4CCCO4)[C@@H]3C2)nc1 (stereo not given in full),-4.3,10.8,-0.749,-3.75,1.76,4.01,15,15.5,22.6,4.43,7.57,15.4,-4.89
COc1cccc(CNC(C)Cn2cccn2)c1OC (stereo not given),-0.666,2.6,6.86,1.22,3.25,-0.749,1.42,2.37,7.27,0.638,1.94,0,-2.46
CNC(=O)CN1CCOCC2(CCCN(Cc3cccnc3)C2)C1 (stereo not given),-1.67,-2.7,2.13,2.03,-2.12,-4.1,-0.833,0.93,-2.53,-22.5,6.93,1.22,3.52
CC(C)=CCN1C(=O)[C@H]2CC[C@@H]1CN(Cc1cccnc1N)C2,5.73,4.17,4.65,1.92,2,-5.34,3.53,23.7,7.39,-25.3,7.37,2.56,2.83
Cc1cccc(CO[C@@H]2CC[C@H]3[C@H]2OCCN3Cc2ccsc2)n1,-6.22,21.3,0.204,-3.76,1.99,4.44,-38.9,13.3,20.3,-20.4,3.12,15,-6.6
O=C(Cc1ccc(F)cc1)N1CCN(CC(O)C2CC2)CC1 (stereo not given),-9.94,5.48,0.575,0.569,-4.1,-5.09,-3.64,6.74,10.6,7.07,3.23,10,-5.88
Cc1cc(CN2C[C@@H]3COC[C@]3(CNC(=O)c3ccno3)C2)no1,-5.72,2.7,6.65,2.65,4.53,0.293,8.6,13.1,-16.8,-2.33,3.24,5.13,1.22
Cn1cc(C(=O)N2CC[C@@H]3[C@@H]2CCN3Cc2cccnc2)cn1,-4.7,8.11,1.51,4.43,1.46,-2.83,0.955,17.7,-13.9,-2.5,3.24,12.8,0.704
